# Screens deposited in PubChem by National Center for Advancing Translational Sciences (NCATS).
# Hits are enriched below; roughly 9% of the tested compounds scored in any of these assays.
# G9a block – G9a (human) methyltransferase inhibition; Q96KQ7; G9a H3K9 monomethylation, AlphaScreen, 2 h; 8.8% of 350,000 active; Potency, µM (titrated, usually from 102 µM), without a hit: top-dose activity, negative = inhibition, usual class: inhibitors; note: % is set by controls: 0 for no effect and ±100 for the full control effect; nearly all actives have a fitted effect of over 75% in size
#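 Signal arises when biotinylated H3K9 peptide, once monomethylated, bridges streptavidin donor and antibody-captured acceptor beads. Enzyme at 20 nM was preincubated 15 min with test compounds; peptide 500 nM and SAM 20 uM then reacted for 2 h.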
# HP1b binding inh – inhibitors of HP1-beta chromodomain binding to methylated histone tails; AlphaScreen HP1-beta / biotin-H3K9me3 peptide binding; Potency, µM (highest dose often 114 µM), without a hit: top-dose activity change, negative = inhibition, usual class: inhibitors; AID 540317; 0.56% of 390,000 active; note: nearly all actives have a fitted effect of over 70% in size
#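 Compound inhibition of the preformed complex between 50 nM HP1-beta and 50 nM biotinylated H3K9me3 peptide was read by AlphaScreen. Buffer was PBS pH 7.4 with 0.01% Tween-20. Incubations ran 30 min at room temperature, with 10 ug/mL donor/acceptor beads.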
# BAZ2B block – BAZ2B (human) inhibition; Q9UIF8; AlphaScreen BAZ2B-H3K14Ac peptide displacement; Potency, µM (highest dose often 114 µM), for inactives: at the highest dose activity change, negative = inhibition, most hits filed as inhibitors; 4.4% of 360,000 active; AID 504333; note: % is set by controls: 0 for no effect and ±100 for the full control effect; nearly all actives have a fitted effect of over 60% in size
#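 Compounds, titrated to a top concentration of 110 uM, were incubated 30 min at room temperature with preformed BAZ2B/acetyl-K14 H3 peptide complex (50 nM each). Proximity signal was measured by AlphaScreen after 20 min with beads.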
# 12-LOX inh – inhibitors of human 12S-lipoxygenase ALOX12 | Potency, µM (series often up to 108 µM), without a hit: top-dose activity change, negative = inhibition, hits mostly inhibitors | purified 12hLO, xylenol orange hydroperoxide absorbance | P18054 | AID 1671190 | 1.1% of 580,000 active; note: % is set by controls: 0 for no effect and ±100 for the full control effect
#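 Purified human 12hLO (150 nM final) in 25 mM Hepes, 0.01% Triton X-100, pH 7.0 was preincubated 15 min at room temperature with compound. Then 40 uM arachidonic acid was added, 30 min. Hydroperoxide was read by Fe-XO absorbance ratio 573/405 nm.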
# PLK1 PBD inh – inhibitors of human PLK1 polo-box domain binding. P53350. Plk1 PBD binding of FITC phosphopeptide, fluorescence polarization. Potency, µM, inactives show max response, negative = inhibition, hits mostly inhibitors. 2.8% of 360,000 active. AID 720504; note: series mostly up to about 57 µM; % is set by controls: 0 for no effect and ±100 for the full control effect; nearly all actives have a fitted effect of over 65% in size
# JMJD2A Tudor – JMJD2A Tudor domain (human) inhibition. O75164. AlphaScreen JMJD2A-Tudor / H3K4me3 peptide binding. 4.4% of 390,000 active. Potency, µM (highest dose often 114 µM), for the others: top-dose activity change, negative = inhibition, most hits filed as inhibitors; note: % is set by controls: 0 for no effect and ±100 for the full control effect; nearly all actives have a fitted effect of over 50% in size
# Starred values were filed as active, the others as inactive; i = inactive; ? = inconclusive; . = no result given; ! = not confirmed by another sample; [ ] = remark or other dose. Calls come from the whole dose curve; as a rule, active = well fitted curve in the direction sought with a large enough effect; inconclusive = small, poorly fitted or top-dose-only effect, or another doubt; inactive = no such curve, though single readings can be large; an effect the other way counts as inactive or inconclusive. Potency is the fitted concentration of half-maximal effect.
SMILES,G9a block,HP1b binding inh,BAZ2B block,12-LOX inh,PLK1 PBD inh,JMJD2A Tudor
CC(=O)Nc1ccc2nc(-c3cccn3C)[nH]c2c1,12%[0.501 µM],6%,-26%,-6%,-13%,-29%
CC(=O)Nc1ccc(SCC(=O)Nc2ccc(Cl)cn2)cc1,?,42%,?,-7%,13µM*,2%
O=C(Nc1cc(Cl)ccc1Cl)N1CCCC1,7%,10%,6%,1%,8.4µM*,-17%
Cc1ccc(-c2cc(C(=O)Nc3ccc(C(N)=O)cc3)c3ccccc3n2)o1,.,.,.,7.9µM*,.,.
CC(=O)n1cc([C@@H]2C=C(C(=O)N3CCN(C)CC3)O[C@H](OCc3ccc(CO)cc3)C2)c2ccccc21,.,35%,.,-56%,-9%,-14%
COc1cc(C(=O)O)nc(OC)n1,?,-6%,71µM*,?,?,2.8µM*
Nc1ccc2c(c1)Cc1cc(N)c(Br)cc1-2,.,?,.,-22%,-3%,50µM*
O=[N+]([O-])c1ccc(Cl)c(C2Nc3cccc4cccc(c34)N2)c1,13µM*,?,18µM*,-16%,-5%,25µM*
O=C(Cc1cccs1)NNC(=S)NCc1ccco1,50µM*,25%,-3%,i,-9%,-17%
COc1ccc(/C=C/C(=O)Nc2cc(C)on2)cc1,8%[59 µM],?,4%,-19%,30µM*,?
Cc1ccnc(NC(c2ccccc2F)c2ccc3cccnc3c2O)c1 (stereo not given),?,7%,25µM*,22µM*,.,13µM*
CC(=O)Nc1ccc(NS(=O)(=O)c2ccc3c(c2)oc(=O)n3C)cc1,34%,39%,11%,8.9µM*,4%,6%
CCCCCCNc1c([N+](=O)[O-])cc(C)cc1[N+](=O)[O-],.,8.9µM*,.,7%,?,13µM*
COc1ccc(NS(=O)(=O)c2ccc3oc(=S)[nH]c3c2)cc1,35µM*,38%,-21%,?,?,4%[11.4 µM]
CCC/C(=C1/c2ccccc2C(=O)N1c1ccccc1)c1ccc(C=O)o1,.,.,.,-19%,.,.
Cc1ccc(Cn2c(C(C)Nc3nc(-c4ccc(C)cc4)cs3)nc3cc(Cl)c(Cl)cc32)cc1 (stereo not given),28µM*,45µM*,40µM*,-27%,-21%,?
O=C(Nc1cccc(Cl)c1)N1CCCCCC1,20%,23%,-14%,12%,12%,3%
CN(C)c1ccc(C(=O)N2CCC3(CC2)NC(=O)N(Cc2ccc(F)cc2)C3=O)cc1,.,.,.,40%,.,.
CC(C)(C)CN1CCNC(=O)C1CC(=O)NCCc1ccccc1C(F)(F)F (stereo not given),.,25%,-6%,-3%,-16%,-22%
COc1cccc(C(N)=O)c1OC(=O)Cc1ccccc1F,-12%,-23%,-8%,11%,-10%,-16%
Cc1ccc(-c2nc(CS(=O)CC(=O)NC(C)CCc3ccccc3)c(C)o2)cc1 (stereo not given),.,-10%[57 µM],?,-29%,-20%,-27%
CN1CCN(Cc2c(O)ccc3cc(-c4ccccn4)c(=O)oc23)CC1,.,17%,3%,2%,-14%,-1%
Cc1ccc(/C=C/C(=O)N2CCN(S(=O)(=O)c3cccs3)CC2)o1,7.9µM*,-11%,-36%,?,-4%,-34%
CCOC(=O)C1CCN(S(=O)(=O)c2ccc(-c3nc4ccccc4s3)s2)CC1,35µM*,39%,-34%,?,-10%,-23%
CC1=C(C(=O)Nc2ccc(C)cc2C)C(c2ccc(C(C)C)cc2)n2nc(C(F)(F)F)nc2N1 (stereo not given),-12%[59 µM],?,0%,-22%,.,?
SMILES,G9a block,HP1b binding inh,BAZ2B block,12-LOX inh,PLK1 PBD inh,JMJD2A Tudor
COC(=O)CSc1nc2ccc(C)cc2[nH]1,28µM*,34%,1%,-2%,2%,-23%
CC1(CCc2ccccc2)NC(=S)N(c2ccccc2)N1 (stereo not given),10µM*,28%,50µM*,1µM*,1%,?
CCc1ccc(-c2cn[nH]c2C=O)cc1,.,.,.,-48%,.,.
Cc1cc2c(cc1NS(=O)(=O)c1cccc(C#N)c1)n(C)c(=O)c(=O)n2C,10µM*,62%,-16%,-8%,.,-8%
COc1ccc(OC)c(/C=C2\S/C(=N/NC(=O)c3ccc4ccccc4c3)NC2=O)c1,45%[59 µM],15%,-3%,-25%,?,-33%
CC(=O)c1ccc(N2Cc3ccccc3C2=NC(=O)c2cccs2)cc1,-1%[59 µM],16%,-5%,-21%,-14%,-16%
Cc1ccc(NCc2n[nH]c(=S)n2-c2ccccc2)cc1,1.6µM*,-18%,?,28µM*,-19%,?
Cc1cc(=O)[nH]c(SCC(=O)NNC(=O)Cc2ccccc2)n1,36%,17%,-38%,14%,5%,-3%
Cc1ccc(CNC(=O)CSc2nc3cc([N+](=O)[O-])ccc3o2)cc1,.,.,.,-18%,.,.
CC(=O)Nc1cccc(-c2csc(Nc3ccc(C)cn3)n2)c1,?,-23%,?,?,-8%,?
COc1ccc2nc(-c3cccc(N)c3)[nH]c2c1,1%[59 µM],7%,-18%,8%,-4%,-15%
CC1CCN(C(=O)c2ccc(SCc3ccccc3F)c([N+](=O)[O-])c2)CC1,28µM*,?,-38%,-10%,-4%,?
Cc1nc(Sc2ccccc2)c(C#N)cc1-c1ccccc1,285%,141%,72%,.,0%,127%
CCOC(=O)c1cc2sccc2n1CC(=O)Nc1ccc(OC)cc1OC,13µM*,16%,-7%,0%[57.4 µM],-6%,-22%
C#CCOCCOCCOCCNc1nc(N2CCN(C(=O)C([C@@H](C)CC)n3cc(C(N)COC(=O)C(F)(F)F)nn3)CC2)nc(N2CCN(C(=O)C([C@@H](C)CC)n3cc(C(N)CC(C)C)nn3)CC2)n1 (stereo not given in full),.,29%,.,?,4%,79µM*
O=c1cc[nH]c2c(C(F)(F)F)cccc12,-6%[59 µM],35%,-5%,11%,-5%,-10%
O=C(CSc1ccc2c(c1)OCCO2)NC1CCCCC1,.,.,.,-4%,.,.
CSc1cccc(NC(=O)C2CCN(c3nc4ccccc4[nH]3)CC2)c1,-31%[59 µM],22%[57 µM],-20%,?,.,-21%
Oc1ccc(/C=N/N2CCN(Cc3ccccc3)CC2)cc1,-3%[0.501 µM],2%,-11%,12%,-13%,-26%
N#CC1=C(N)Oc2cc(N)ccc2C1c1cccc(F)c1 (stereo not given),.,12%,-10%,?,-13%,-20%
O=C(CCl)NC1CCCc2ccccc21 (stereo not given),6%,-11%,4%,0%,27µM*,50µM*
Cc1ccc2nc(SCC(=O)Nc3oc(C)c4c(C)n[nH]c(=O)c34)[nH]c2c1,-12%[12.7 µM],31%,3%,-13%,-22%,-17%
COc1ccc2c(c1)-c1nc(NC(=O)c3cc(OC)c(OC)c(OC)c3)sc1CC2,?,27%,-20%,?,.,-32%
